Assay outcomes deposited in PubChem by National Center for Advancing Translational Sciences (NCATS).
The entries come from a sample that favours hits as a whole.
Pf Dd2 inh – inhibitors of Plasmodium falciparum Dd2 growth. P. falciparum Dd2 growth, SYBR Green, 72 h. Potency, µM (doses to about 28.9 µM), hits mostly inhibitors. 4.3% of 120,000 active; active means well fitted inhibition curve with a large enough effect; further: nearly all actives have a fitted effect of over 65% in size
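Infected erythrocytes (Dd2, 0.3% parasitemia, 2.5% hematocrit final) are added to compound in RPMI-1640/Albumax II medium, grown 72 h at 37C in low oxygen, then lysed with saponin/Triton-X containing SYBR Green and read by fluorescence.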
Large screens that a line does not name were inactive.

CN(C)c1ccc(-c2nnc([C@H]3CCN(c4nccc(C(F)(F)F)n4)C3)o2)cc1	none
CCOC(=O)C1(Cc2ccccc2C)CCCN(Cc2cnc(C)s2)C1 (centres undefined)	Pf Dd2 inh 11µM
COc1cccc(C(=O)NCC2Cn3cccc3C(=O)N2C)c1 (centres undefined)	none
CC(C)Nc1ncnc2c1CN(C1CCCNC1)C(=O)CN2C (centres undefined)	none
FC(F)(F)c1ccc(CN2CCCC3(CC(Cc4ccccc4)=NO3)C2)cc1 (centres undefined)	none
O=C1CCSc2ccc(S(=O)(=O)Nc3cccc(C(F)(F)F)c3)cc2N1	none
COCc1ccc2c(c1)c(OC(C)(C)C(=O)N1CC(O)C1)nn2Cc1cccnc1	none
CCC1(C(=O)Nc2cccc(OC)c2)CCCCC(=O)N1 (centres undefined)	none
Cc1ccc(CNC(=O)c2ccc3c(c2)CN(Cc2nccs2)CCO3)cc1	none
COC(=O)c1ccc(OCC2c3cc(OC)c(OC)cc3CCN2C(=O)Cc2ccc(OC)cc2)cc1 (centres undefined)	Pf Dd2 inh 10µM
CCc1nc(-c2c3n(c(=O)n(Cc4cc(F)cc(F)c4)c2=O)CCCCC3)no1	none
CS(=O)(=O)N1CC2(CCN(CC3CC3)C2)Cc2ccccc21 (centres undefined)	none
COCC(=O)N[C@H]1C[C@@H](Cc2cc(-c3ccc(OC)cc3)on2)C1(C)C	Pf Dd2 inh 2µM
CCN1C(=O)CCN(C(=O)NCC(C)C)CC12CCOCC2	none
O=C(Cn1cc2c(n1)CCCC2)Nc1cc(C(F)(F)F)ccc1Cl	Pf Dd2 inh 7.1µM
COCc1noc([C@@H]2CC(F)(F)CN2C(=O)CC(C)(C)C)n1	none
O=C(CN1C(=O)C(c2ccccc2)=NC12CCCC2)NCc1ccccc1	none
COCCN1C(=O)c2ccccc2C(C(=O)Nc2nc(C)c(C)s2)C12CCCCC2 (centres undefined)	Pf Dd2 inh 3.5µM
Cc1ccc2oc(=O)c3cnn(CC(=O)N4CCN(c5cccc(C(F)(F)F)c5)CC4)c3c2c1	none
CCCN1CCN(C(=O)c2cc(-c3ccc(F)cc3)cn2CC)CC1	none
CC(C)NC(=O)[C@@H]1C[C@H](N)CN1C(=O)c1cccc(S(C)(=O)=O)c1	none
Cc1c(Cl)cc(C(=O)N2CCCC(C#N)C2)cc1Cl (centres undefined)	none
CCOCCn1cnc(-c2ccccc2)c1-c1cccc(C#N)c1	none
COc1ccc(NC(=O)N[C@H]2[C@H](O)[C@@H](N3CCC(C(N)=O)CC3)[C@@H]3OC[C@H]2O3)cc1	none
Cc1cc(C)c(CNC(=O)[C@H]2CNC[C@@H](C(=O)N3CCCC3)C2)cn1	none
Cc1ccc(N2CC(C(=O)Nc3ccc(Cl)cc3Cl)CC2=O)cc1 (centres undefined)	none
CC(=O)C1=C(c2ccccc2)N(C(C)=O)n2c(nnc2C2CCCCC2)S1	Pf Dd2 inh 1.1µM
C[C@]1(CO)[C@H]2Cc3sc(NC(=O)c4cccc(F)c4)nc3[C@@H](CC(=O)NCc3ccco3)[C@]2(C)CC[C@H]1O	Pf Dd2 inh 8.9µM
COc1cccc(Cn2nnc3c(=O)[nH]c(C4CCCN(C(=O)c5ccc(C)cc5)C4)nc32)c1 (centres undefined)	Pf Dd2 inh 10µM
CCc1ccc(-c2nc(CSCC(=O)NCc3ccccc3OC)c(C)o2)cc1	none
CCn1c2c(c(=O)n1-c1ccccc1)CCN(C(=O)c1ccnn1C)C2	none
COc1cc(=O)n2c(c1C(=O)Nc1ccc(C(F)(F)F)cc1)CCCC2	none
CNC(=O)[C@@H]1C[C@H](Oc2ccccc2)CN1C(=O)c1ccc2ncccc2c1	none
Cc1cccn2c(CC(=O)N3CCN(C)[C@@H]4CS(=O)(=O)C[C@@H]43)cnc12	none
COCCCNC(=O)[C@@H]1Cc2cn(Cc3nccn3C)c3cccc(c23)[C@H](CC(C)C)N1	none
O=C(Nc1ccc(F)cc1)C1CCN(c2cc(C(F)(F)F)ncn2)CC1	none
COc1cc([C@@H]2c3cc4c(cc3[C@H](O)[C@@H](CO)[C@@H]2C(=O)N2CCCCC2)OCO4)cc(OC)c1OC	none
COc1ccc(C2Cn3nnc(C(=O)N4CCC(C(=O)NC5CCCCCCC5)CC4)c3CO2)cc1 (centres undefined)	none
CCOc1cc(=O)n2c(c1C(=O)Nc1cccc(OC)c1)CCCC2	none
COc1ccc(C(=O)N2C[C@@H](Oc3ccccc3)C[C@H]2C(=O)N2CCCC2)cc1	none
CCOC(=O)N1CCC(NC(=O)c2cnn(-c3ccccc3)c2C2CCN(C(=O)OC(C)(C)C)CC2)CC1	none
Cc1cc(Cl)ccc1OCC(=O)N1[C@@H]2CC[C@H]1CC(NC(=O)c1ccc(F)cc1)C2 (some centres undefined)	none
Cc1ccc(CNC(=O)CN2C(=O)C3(SCC(=O)N3c3ccc(F)cc3)c3ccccc32)cc1 (centres undefined)	none
Cc1cccc2nc(-c3ccccn3)c(Nc3ccccc3)n12	Pf Dd2 inh 7.1µM
COc1ccc(-c2cn3c(n2)sc2cc(C(=O)N4CCCCC4)ccc23)cc1	none
Cc1nnc(CN(C)Cc2ccccc2OCC(O)CN2CCSCC2)o1 (centres undefined)	none
Cc1ccc(C)c(NC(=O)N2C[C@@H](F)C[C@H]2C(=O)N2CCc3ccccc3C2)c1	none
COC1CCN(C(=O)Cn2c3c(c(=O)n2Cc2ccccc2)CCN(Cc2ccccc2)C3)CC1	none
Cn1c(SCC(=O)Nc2nc3ccccc3s2)ncc(C(=O)Nc2ccc(Cl)cc2)c1=O	none
COc1ccccc1CN1CCC(n2cc[nH]c2=O)CC1	none
O=C(NCc1ccc(F)cc1)c1nc(-c2ccc(Cl)cc2)c2ccccn12	Pf Dd2 inh 10µM
Cc1nn(C)cc1C(=O)N[C@@H]1CN(S(C)(=O)=O)C[C@H]1CN(C)C	none
Cc1ccc(NC(=O)c2c(C)oc3ncnc(N4CCCCC4)c23)c(C)c1	none
O=C1NC(=NC2CCCCC2)C2(CCCN(Cc3ccc(F)cc3)C2)N1c1cc(F)cc(F)c1 (centres undefined)	Pf Dd2 inh 7.94µM
CCn1ccc(C(=O)N2[C@H]3CC[C@@H]2c2cnc(C)nc2C3)n1	none
COc1ccccc1-c1nc(C(=O)N2CCCC2)n2ccncc12	Pf Dd2 inh 10µM
COCCN(Cc1ccco1)C(=O)c1cc2c(=O)[nH]c3ccc(C)cc3c2s1	none
CC(=O)N[C@H]1CN(S(=O)(=O)c2ccc(C)c(F)c2)C[C@@H]1C(C)C	none
CCCC(C)C(=O)N1CCn2nc(C(=O)Nc3ccccc3)cc2C1 (centres undefined)	none
CC(C)(C)C1CCc2c(sc(NC(=O)C3c4ccccc4Oc4ccccc43)c2C(N)=O)C1 (centres undefined)	Pf Dd2 inh 12.6µM
COC(=O)c1ccc2c(c1)N(Cc1ccc(F)cc1)C(=O)c1ccccc1S2	none
O=C(C1CCCC1)N1CCC(Oc2ccccc2)C1 (centres undefined)	none
Cc1ccc(CNC(=O)CC2CCCN(c3cn[nH]c(=O)c3)C2)cc1 (centres undefined)	none
CS(=O)(=O)N1CC[C@H](c2nc3cc(Cl)ccc3o2)C1	none
